# Measured values as given in paper PMC7862700, “An all-to-all approach to the identification of sequence-specific readers for epigenetic DNA modifications on cytosine”.
# Legend:
# Experiment in all cases: DAPPL (digital affinity profiling via proximity ligation, sequencing); 10 mM Tris-HCl pH 7.5, 50 mM NaCl, 1 mM DTT, 4% glycerol, room temperature, 30 min; GST-TFs on glutathione beads, 16-mer random dsDNA library, 0.1% formaldehyde crosslink after washing; high values mean tight binding
# Details in all cases: protein: recombinant; tags: N-terminal GST; dsDNA, one strand shown
# FLI1 = molecular target: T1, FLI1 (Homo sapiens, UniProt Q01543 1-452)
# T1 sequence: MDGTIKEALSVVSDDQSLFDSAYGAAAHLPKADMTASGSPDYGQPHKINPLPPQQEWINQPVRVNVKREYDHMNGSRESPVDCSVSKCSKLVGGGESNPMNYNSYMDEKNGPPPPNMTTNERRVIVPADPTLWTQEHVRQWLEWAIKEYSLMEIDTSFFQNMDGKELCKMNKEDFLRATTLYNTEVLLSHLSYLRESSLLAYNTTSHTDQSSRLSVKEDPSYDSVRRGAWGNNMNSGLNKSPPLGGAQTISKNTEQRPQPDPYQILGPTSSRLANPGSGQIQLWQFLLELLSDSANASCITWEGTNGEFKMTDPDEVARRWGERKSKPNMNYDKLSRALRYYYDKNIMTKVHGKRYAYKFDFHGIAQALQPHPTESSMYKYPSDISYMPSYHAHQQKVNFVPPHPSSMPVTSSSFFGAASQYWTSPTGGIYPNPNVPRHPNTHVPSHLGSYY
# Summary of the method: (§1)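 Sequencing on an Illumina NextSeq500 followed washing, crosslinking with 0.1% formaldehyde, proximity ligation (BsaI/T4 ligase, 1 h, 37 °C) and PCR amplification of pools that had been incubated for 30 min at room temperature with 200 nmole of a random double-stranded 16-mer DNA library in Tris/NaCl/DTT/glycerol buffer. Each pool held DNA-barcoded human transcription factors, expressed in yeast as GST fusions and captured on glutathione beads, plus a tag-only sample. Binding signal is a hexamer's read frequency for a factor divided by its frequency in the tag-only sample.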
# ERG = molecular target: T2, ERG (Homo sapiens, UniProt P11308 1-479)
# T2 sequence: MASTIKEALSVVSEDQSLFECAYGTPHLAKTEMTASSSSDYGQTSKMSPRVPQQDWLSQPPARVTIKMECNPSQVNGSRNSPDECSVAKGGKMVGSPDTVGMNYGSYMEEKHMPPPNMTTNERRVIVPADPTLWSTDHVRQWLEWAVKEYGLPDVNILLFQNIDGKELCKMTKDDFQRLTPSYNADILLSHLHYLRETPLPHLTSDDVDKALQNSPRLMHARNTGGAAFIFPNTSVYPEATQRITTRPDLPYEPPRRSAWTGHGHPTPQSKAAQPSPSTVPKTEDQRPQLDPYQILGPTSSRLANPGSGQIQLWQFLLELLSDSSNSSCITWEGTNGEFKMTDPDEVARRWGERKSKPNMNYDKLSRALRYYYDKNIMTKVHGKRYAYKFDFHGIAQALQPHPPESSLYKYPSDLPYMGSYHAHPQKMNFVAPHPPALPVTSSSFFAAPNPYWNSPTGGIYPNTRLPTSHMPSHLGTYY
# Summary of the method: as §1
# EHF = molecular target: T3, EHF (Homo sapiens, UniProt Q9NZC4 1-300)
# T3 sequence: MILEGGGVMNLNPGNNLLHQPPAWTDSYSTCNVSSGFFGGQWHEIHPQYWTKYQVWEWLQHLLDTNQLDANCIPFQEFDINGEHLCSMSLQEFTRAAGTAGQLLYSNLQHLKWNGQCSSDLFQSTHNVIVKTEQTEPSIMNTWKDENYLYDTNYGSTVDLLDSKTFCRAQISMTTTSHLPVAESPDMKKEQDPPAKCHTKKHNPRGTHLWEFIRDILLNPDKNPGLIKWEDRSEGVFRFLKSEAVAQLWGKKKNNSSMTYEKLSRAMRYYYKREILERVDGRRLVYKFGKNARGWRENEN
# Summary of the method: as §1
# SPI1 = SPI1 (Homo sapiens, UniProt P17947 1-270)
# Summary of the method: as §1
# SPIB = SPIB (Homo sapiens, UniProt Q01892 1-262)
# Summary of the method: as §1
# ELK3 = molecular target: T4, ELK3 (Homo sapiens, UniProt P41970 1-407)
# T4 sequence: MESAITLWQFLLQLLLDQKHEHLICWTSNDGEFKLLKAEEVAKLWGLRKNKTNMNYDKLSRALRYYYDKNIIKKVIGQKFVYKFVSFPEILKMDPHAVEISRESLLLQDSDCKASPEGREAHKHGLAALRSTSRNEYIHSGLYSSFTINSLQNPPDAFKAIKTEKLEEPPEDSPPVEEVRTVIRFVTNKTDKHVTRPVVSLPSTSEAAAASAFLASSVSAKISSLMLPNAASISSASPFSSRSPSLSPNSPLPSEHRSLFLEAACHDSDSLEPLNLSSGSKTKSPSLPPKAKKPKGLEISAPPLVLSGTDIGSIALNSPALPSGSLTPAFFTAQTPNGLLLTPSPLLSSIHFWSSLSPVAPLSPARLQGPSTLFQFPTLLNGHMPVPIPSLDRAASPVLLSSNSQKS
# Summary of the method: as §1
# ETV5 = ETV5 (Homo sapiens, UniProt P41161 1-510)
# Summary of the method: as §1
# SPIC = molecular target: T5, SPIC (Homo sapiens, UniProt Q8N5J4 1-248)
# T5 sequence: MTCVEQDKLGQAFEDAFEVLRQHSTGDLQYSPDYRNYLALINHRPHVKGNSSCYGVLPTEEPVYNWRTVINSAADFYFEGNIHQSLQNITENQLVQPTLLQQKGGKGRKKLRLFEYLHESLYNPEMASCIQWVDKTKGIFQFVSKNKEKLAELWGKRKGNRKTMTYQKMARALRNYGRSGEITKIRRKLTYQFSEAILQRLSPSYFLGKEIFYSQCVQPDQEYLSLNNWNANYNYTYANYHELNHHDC
# Summary of the method: as §1
# ERF = molecular target: T6, ERF (Homo sapiens, UniProt P50548 1-548)
# T6 sequence: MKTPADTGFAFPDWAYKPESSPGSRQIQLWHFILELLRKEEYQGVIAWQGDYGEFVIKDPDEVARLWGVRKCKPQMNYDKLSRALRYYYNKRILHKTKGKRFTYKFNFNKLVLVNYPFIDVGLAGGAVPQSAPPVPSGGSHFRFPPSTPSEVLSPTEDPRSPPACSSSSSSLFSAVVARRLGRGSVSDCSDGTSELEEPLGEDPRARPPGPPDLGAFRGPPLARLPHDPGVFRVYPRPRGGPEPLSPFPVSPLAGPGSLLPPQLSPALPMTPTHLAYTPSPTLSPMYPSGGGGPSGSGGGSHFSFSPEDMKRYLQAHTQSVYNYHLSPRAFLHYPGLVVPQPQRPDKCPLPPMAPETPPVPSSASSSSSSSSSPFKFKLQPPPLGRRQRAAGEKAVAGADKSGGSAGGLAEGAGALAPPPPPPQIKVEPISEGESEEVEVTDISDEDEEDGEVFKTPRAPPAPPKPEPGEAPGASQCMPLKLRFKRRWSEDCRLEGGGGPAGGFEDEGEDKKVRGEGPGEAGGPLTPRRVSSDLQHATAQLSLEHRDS
# Summary of the method: as §1
# ETV3 = molecular target: T7, ETV3 (Homo sapiens, UniProt P41162-2 1-143)
# T7 sequence: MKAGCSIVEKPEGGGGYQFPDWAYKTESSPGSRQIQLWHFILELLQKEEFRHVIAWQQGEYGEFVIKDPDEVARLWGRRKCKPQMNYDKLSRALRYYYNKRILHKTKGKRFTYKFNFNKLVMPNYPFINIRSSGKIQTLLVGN
# Summary of the method: as §1
# ETV6 = ETV6 (Homo sapiens, UniProt P41212 1-452)
# Summary of the method: as §1
# FEV = molecular target: T8, FEV (Homo sapiens, UniProt Q99581 1-238)
# T8 sequence: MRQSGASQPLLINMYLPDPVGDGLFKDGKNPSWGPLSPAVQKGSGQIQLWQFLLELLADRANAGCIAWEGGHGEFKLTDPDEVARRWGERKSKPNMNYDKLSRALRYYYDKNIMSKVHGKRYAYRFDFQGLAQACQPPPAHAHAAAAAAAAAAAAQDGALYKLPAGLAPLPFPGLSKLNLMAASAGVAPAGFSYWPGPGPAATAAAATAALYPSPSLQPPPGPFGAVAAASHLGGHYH
# Summary of the method: as §1
# ETV1 = ETV1 (Homo sapiens, UniProt P50549 1-477)
# Summary of the method: as §1
# ETV3L = molecular target: T9, ETV3L (Homo sapiens, UniProt Q6ZN32 1-361)
# T9 sequence: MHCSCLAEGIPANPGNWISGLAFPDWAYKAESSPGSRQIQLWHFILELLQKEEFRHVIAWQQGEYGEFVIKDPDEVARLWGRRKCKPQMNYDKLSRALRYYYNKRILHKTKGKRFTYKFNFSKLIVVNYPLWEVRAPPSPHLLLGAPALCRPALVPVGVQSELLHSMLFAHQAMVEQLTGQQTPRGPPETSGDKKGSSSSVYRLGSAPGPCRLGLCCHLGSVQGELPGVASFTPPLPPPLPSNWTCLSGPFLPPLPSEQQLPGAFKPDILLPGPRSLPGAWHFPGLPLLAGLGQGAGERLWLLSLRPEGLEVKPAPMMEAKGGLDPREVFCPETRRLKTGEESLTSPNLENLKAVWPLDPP
# Summary of the method: as §1
# ETS2 = molecular target: T10, ETS2 (Homo sapiens, UniProt P15036 1-469)
# T10 sequence: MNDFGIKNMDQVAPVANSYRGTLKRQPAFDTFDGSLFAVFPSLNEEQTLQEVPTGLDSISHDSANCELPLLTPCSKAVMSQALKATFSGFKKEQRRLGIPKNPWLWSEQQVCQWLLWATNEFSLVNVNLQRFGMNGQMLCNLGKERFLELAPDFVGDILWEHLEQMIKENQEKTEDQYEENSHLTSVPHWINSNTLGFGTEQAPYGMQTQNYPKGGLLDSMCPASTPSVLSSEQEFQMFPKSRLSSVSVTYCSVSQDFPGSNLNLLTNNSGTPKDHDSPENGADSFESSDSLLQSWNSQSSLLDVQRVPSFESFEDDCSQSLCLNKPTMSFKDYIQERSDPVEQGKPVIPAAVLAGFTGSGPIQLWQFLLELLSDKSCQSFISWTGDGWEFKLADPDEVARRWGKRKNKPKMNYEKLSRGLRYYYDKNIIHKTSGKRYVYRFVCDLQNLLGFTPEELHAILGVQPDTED
# Summary of the method: as §1
# SPDEF = molecular target: T11, SPDEF (Homo sapiens, UniProt O95238 1-335)
# T11 sequence: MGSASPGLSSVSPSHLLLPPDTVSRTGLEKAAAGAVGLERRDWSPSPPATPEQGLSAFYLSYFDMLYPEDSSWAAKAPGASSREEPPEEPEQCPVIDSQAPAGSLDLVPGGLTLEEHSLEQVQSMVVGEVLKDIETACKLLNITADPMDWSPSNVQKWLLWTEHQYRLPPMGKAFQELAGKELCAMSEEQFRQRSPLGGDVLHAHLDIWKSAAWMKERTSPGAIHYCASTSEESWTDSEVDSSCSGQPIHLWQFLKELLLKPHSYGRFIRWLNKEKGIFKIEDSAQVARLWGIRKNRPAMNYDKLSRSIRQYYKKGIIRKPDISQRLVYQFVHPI
# Summary of the method: as §1
# Sequence of ETV5 (P41161 whole entry): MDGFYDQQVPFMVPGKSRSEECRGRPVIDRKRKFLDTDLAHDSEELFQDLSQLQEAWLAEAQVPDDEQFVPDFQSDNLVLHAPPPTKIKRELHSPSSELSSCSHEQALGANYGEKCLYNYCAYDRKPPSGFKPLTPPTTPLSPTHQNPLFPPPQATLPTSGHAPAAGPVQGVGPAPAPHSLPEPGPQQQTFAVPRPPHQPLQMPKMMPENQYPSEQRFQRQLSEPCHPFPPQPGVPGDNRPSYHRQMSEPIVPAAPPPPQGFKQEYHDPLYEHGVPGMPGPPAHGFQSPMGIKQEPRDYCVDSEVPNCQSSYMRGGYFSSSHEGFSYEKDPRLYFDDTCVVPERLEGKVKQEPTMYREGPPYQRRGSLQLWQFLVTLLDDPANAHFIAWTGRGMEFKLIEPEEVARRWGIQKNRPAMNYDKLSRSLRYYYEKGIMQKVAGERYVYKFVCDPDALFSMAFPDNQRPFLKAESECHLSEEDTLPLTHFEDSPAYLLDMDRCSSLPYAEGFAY
# Sequence of ETV6 (P41212 whole entry): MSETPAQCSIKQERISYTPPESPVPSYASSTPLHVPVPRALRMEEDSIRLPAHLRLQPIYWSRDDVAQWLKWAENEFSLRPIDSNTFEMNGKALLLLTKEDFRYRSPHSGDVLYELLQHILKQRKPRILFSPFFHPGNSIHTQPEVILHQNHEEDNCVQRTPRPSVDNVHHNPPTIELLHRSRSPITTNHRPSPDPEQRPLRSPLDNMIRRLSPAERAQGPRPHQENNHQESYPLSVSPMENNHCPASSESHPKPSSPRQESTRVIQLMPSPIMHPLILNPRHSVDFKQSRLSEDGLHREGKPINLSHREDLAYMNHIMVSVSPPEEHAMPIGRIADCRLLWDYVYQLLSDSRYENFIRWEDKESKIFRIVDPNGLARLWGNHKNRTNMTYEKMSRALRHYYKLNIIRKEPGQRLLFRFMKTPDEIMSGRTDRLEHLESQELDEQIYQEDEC
# Sequence of SPIB (Q01892 whole entry): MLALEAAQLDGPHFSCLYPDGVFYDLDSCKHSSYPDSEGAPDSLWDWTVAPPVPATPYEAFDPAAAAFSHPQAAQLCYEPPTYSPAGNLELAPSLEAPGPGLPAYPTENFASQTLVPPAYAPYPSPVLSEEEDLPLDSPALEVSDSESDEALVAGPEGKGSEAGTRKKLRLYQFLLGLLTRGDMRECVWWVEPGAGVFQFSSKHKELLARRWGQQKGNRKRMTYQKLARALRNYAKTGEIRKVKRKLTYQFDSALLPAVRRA
# Sequence of ETV1 (P50549 whole entry): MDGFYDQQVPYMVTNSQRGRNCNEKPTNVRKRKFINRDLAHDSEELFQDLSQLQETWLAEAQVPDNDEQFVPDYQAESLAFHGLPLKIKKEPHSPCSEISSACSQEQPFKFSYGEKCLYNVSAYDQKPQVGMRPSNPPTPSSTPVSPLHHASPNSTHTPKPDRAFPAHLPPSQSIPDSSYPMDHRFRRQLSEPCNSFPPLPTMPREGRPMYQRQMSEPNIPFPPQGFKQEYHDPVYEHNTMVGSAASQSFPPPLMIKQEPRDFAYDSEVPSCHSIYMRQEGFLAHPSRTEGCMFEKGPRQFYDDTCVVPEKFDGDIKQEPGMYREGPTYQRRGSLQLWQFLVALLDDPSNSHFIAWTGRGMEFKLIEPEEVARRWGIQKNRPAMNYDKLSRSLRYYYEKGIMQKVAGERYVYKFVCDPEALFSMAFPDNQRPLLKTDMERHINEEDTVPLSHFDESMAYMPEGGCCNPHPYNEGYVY
Sequence,binding signal (FLI1),binding signal (ERG),binding signal (EHF),binding signal (SPI1),binding signal (SPIB),binding signal (ELK3),binding signal (ETV5),binding signal (SPIC),binding signal (ERF),binding signal (ETV3),binding signal (ETV6),binding signal (FEV),binding signal (ETV1),binding signal (ETV3L),binding signal (ETS2),binding signal (SPDEF)
AGTAAC,"1.02 fold enrichment (6-mer frequency, TF over GST control)","1.02 fold enrichment (6-mer frequency, TF over GST control)","1 fold enrichment (6-mer frequency, TF over GST control)","1.07 fold enrichment (6-mer frequency, TF over GST control)","1 fold enrichment (6-mer frequency, TF over GST control)","1.01 fold enrichment (6-mer frequency, TF over GST control)","1.03 fold enrichment (6-mer frequency, TF over GST control)","1.07 fold enrichment (6-mer frequency, TF over GST control)","1.01 fold enrichment (6-mer frequency, TF over GST control)","1.09 fold enrichment (6-mer frequency, TF over GST control)","1.09 fold enrichment (6-mer frequency, TF over GST control)",–,–,–,–,–
CCCGGT,"1.01 fold enrichment (6-mer frequency, TF over GST control)","1.09 fold enrichment (6-mer frequency, TF over GST control)","1.14 fold enrichment (6-mer frequency, TF over GST control)",–,"1.01 fold enrichment (6-mer frequency, TF over GST control)",–,"1.09 fold enrichment (6-mer frequency, TF over GST control)","1.07 fold enrichment (6-mer frequency, TF over GST control)",–,"1.09 fold enrichment (6-mer frequency, TF over GST control)","1 fold enrichment (6-mer frequency, TF over GST control)","1.04 fold enrichment (6-mer frequency, TF over GST control)","1.07 fold enrichment (6-mer frequency, TF over GST control)","1.01 fold enrichment (6-mer frequency, TF over GST control)","1.04 fold enrichment (6-mer frequency, TF over GST control)","1.11 fold enrichment (6-mer frequency, TF over GST control)"
